Screens deposited in PubChem by National Center for Advancing Translational Sciences (NCATS).
SW480 rerep = inducers of DNA re-replication in SW480 colon cancer cells. SW480 DNA re-replication, Hoechst DNA content imaging, 48 h. Potency, µM (series often up to 46.1 µM), without a hit: at the highest dose re-replication activation, most hits filed as activators. actives 1.8% (n = 340,000); note: % of control where 0% means no effect; nearly all actives have a fitted effect of over 55% in size
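First, 250 cells per well were seeded. Next, compound or vehicle (23 nL) was pinned in, plates sat 48 hr at 37 C. Finally Hoechst was added for 40 min before fluorescence scanning.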
KB-3-1 cytotox = KB-3-1 parental cell cytotoxicity | AID 1347075 | actives 1.4% (n = 400,000) | Potency, µM (doses to about 46.1 µM), actives largely listed as cytotoxic | KB-3-1 viability, CellTiter-Glo ATP luminescence, 72 h; note: % is set by controls: 0 for no effect and ±100 for the full control effect; nearly all actives have a fitted effect of over 60% in size
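Multi-concentration cytotoxicity screen in KB-3-1 cells grown in DMEM lacking phenol red with 10% FBS. After 72 h at 37 °C with compound, ATP-dependent luminescence was recorded.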
KB-V1 cytotox = KB-V1 MDR subline cytotoxicity; KB-V1 MDR cells viability, CellTiter-Glo, 72 h; Potency, µM (series often up to 46.1 µM), hits mostly cytotoxic; actives 3.4% (n = 400,000); AID 1347076; note: % is set by controls: 0 for no effect and ±100 for the full control effect; nearly all actives have a fitted effect of over 60% in size
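qHTS viability screen in drug-selected KB-V1 MDR cells: 72 h compound treatment at 37 degrees C, ATP luminescence end point.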
HT1080NT lethal = kills 2HG-producing HT-1080-NT fibrosarcoma cells. Potency, µM (titrated, usually from 46.1 µM), for inactives: at the top dose activity, negative = less viability, usual class: cytotoxic. HT-1080-NT fibrosarcoma viability, CellTiter-Glo ATP luminescence, 48 h. AID 686970. actives 1.6% (n = 360,000);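 note: NT is the 2HG producing partner of a matched IDH1 knockdown line; 0% = DMSO-treated cells and -100% = media-only wells without cells; nearly all actives have a fitted effect of over 55% in size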
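Viability by CellTiter-Glo luminescence after 48 h compound exposure at 37C of HT-1080-NT cells (750/well, RPMI, 5% FBS). % activity scaled between DMSO wells and medium-only wells, then curve-fitted and categorized by curve class.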
MCF10A rerep = induces DNA re-replication in MCF 10a normal breast cells. MCF 10A DNA re-replication, Hoechst nuclear intensity, 48 h. Potency, µM (titrated, usually from 46.1 µM), for the others: top-dose activity, positive = re-replication, actives largely listed as activators. actives 2.9% (n = 350,000). AID 624296; note: % of control where 0% means no effect; nearly all actives have a fitted effect of over 50% in size
HT1080 IDH1KD tx = HT-1080 IDH1 knockdown cell toxicity (counter line). HT-1080 IDH1 knockdown viability, ATP luminescence, 48 h. Potency, µM (highest dose often 46.1 µM), without a hit: top-dose activity, negative = toxicity, usual class: cytotoxic. actives 2% (n = 360,000). AID 686971;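 note: 0% = DMSO wells and -100% = cell-free medium wells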
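In this qHTS, HT-1080 cells depleted of IDH1 are exposed for 48 h at 37 °C to compound titrations. Toxicity is scored from CellTiter-Glo luminescence, with DMSO as full viability and medium alone as none.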
* = called active by the depositor; i = inactive; ? = inconclusive; nt = no result shown; [ ] = remark or other dose. An excerpt weighted towards active compounds, which were near 7.9% of everything screened. Calls come from the whole dose curve; as a rule, active = well fitted curve in the direction sought with a large enough effect; inconclusive = small, poorly fitted or top-dose-only effect, or another doubt; inactive = no such curve, though single readings can be large; an effect the other way counts as inactive or inconclusive. Potency is the fitted concentration of half-maximal effect.

SMILES | SW480 rerep | KB-3-1 cytotox | KB-V1 cytotox | HT1080NT lethal | MCF10A rerep | HT1080 IDH1KD tx
CCOc1ccc(NC(=O)c2cc(S(=O)(=O)N3CCCCCC3)cn2C)cc1 | nt | i | i | nt | nt | nt
O=S(=O)(c1ccccc1)N1CCN(S(=O)(=O)c2ccccc2)c2ccccc21 | 15.9% | i | 20.6µM* | 1.1% | -6.1% | -11.0%
Cc1nnsc1C(=O)N/N=C/c1ccccc1 | -12.5% | i | i | 8.2% | -34.1% | 23.8%
O=S1(=O)CC(O)C(NCc2cccnc2)C1 (centres undefined) | 2.06µM* | i | i | 7.6% | 5.17µM* | 3.3%
Cc1cc(=O)n2nc(N(C)CC(=O)NCc3cccc(Br)c3)sc2n1 | nt | i | i | nt | nt | nt
OC(c1cc(-c2cccc(Cl)c2)nc2ccccc12)C1CCCCN1 (centres undefined) | ? | i | ? | 4.11µM* | ? | 2.91µM*
COc1cc(C(=O)Nc2ccccc2NC(=O)c2cc(OC)c(OC)c(OC)c2)cc(OC)c1OC | -18.1% | i | i | 11.7% | 7.3% | -1.6%
O=C(COc1ccccc1F)OCc1cc(=O)n2nc(C3CC3)sc2n1 | nt | i | i | nt | nt | nt
OC1CN=C2CCCc3c2n(c2ccc(Cl)cc32)C1 (centres undefined) | 2.6% | ? | i | -30.0% | ? | -12.7%
CCOC(=O)NC1CCc2cc(OC)c(OC)c(OC)c2-c2ccc(SC)c(=O)cc21 (centres undefined) | 0.0366µM* | 0.164µM* | 0.231µM* | 0.0092µM* | ? | 0.103µM*
C=CCn1c(SCc2nc3sc4c(c3c(=O)[nH]2)CCCC4)nc2ccccc2c1=O | -0.6% | i | 2.06µM* | 3.9% | 10.3µM* | 0.8%
CN(C(=O)COc1ccccc1C(=O)NCCc1ccccc1)c1ccccc1 | 2.0% | i | 5.17µM* | 13.2% | 17.8% | 17.5%
CC(Oc1cc(F)ccc1[N+](=O)[O-])C(=O)Nc1ccc(S(=O)(=O)N2CCCC2)cc1 (centres undefined) | 16.4µM* | i | ? | -25.4% | 20.6µM* | 0.0%
CCOC(=O)C1=C(C)NC(=O)NC1c1cn(-c2ccccc2)nc1-c1ccc(OC(C)C)cc1 (centres undefined) | nt | i | i | nt | nt | nt
CC(=O)c1ccc(NC(=O)CN2C(=O)/C(=C/C=C/c3ccccc3)SC2=S)cc1 | -7.7% | i | i | -24.5% | 10.3µM* | -21.6%
Cc1ccc(C)c(OCC(=O)NNC(=O)CCN2CCN(c3ccccc3)CC2)c1 | 4.5% | i | 20.6µM* | 0.1% | -2.2% | -9.0%
CC(CC(=O)Nc1ccc(S(=O)(=O)N2CCOCC2)cc1)c1ccccc1 (centres undefined) | -2.3% | i | i | -0.4% | 8.5% | -14.0%
N/C(=N\OC(=O)c1cccc2ccccc12)c1ccccn1 | 0.3% | i | i | ? | 4.1% | 25.9µM*
Cc1oc2c(cc(NS(=O)(=O)c3cccs3)c3ccccc32)c1C(=O)OC(C)C | -0.3% | i | i | -0.1% | 13µM* | -15.1%
CC(C)(CO)NCC(O)COc1ccc2c(c1)CCC2 (centres undefined) | -0.7% | i | i | -1.7% | 4.8% | 14.1%
O=C(Cc1ccccc1[N+](=O)[O-])Nc1nccs1 | 2.91µM* | i | i | 0.8% | 1.6% | -0.3%
Cc1ccc(S(=O)(=O)c2cn(CC(=O)Nc3ccc4c(c3)OCO4)c3ccc(C)cc3c2=O)cc1 | nt | i | i | nt | nt | nt
COc1ccc(NC(=O)CSC2=Nc3ccccc3C3=NC(CC(=O)NCCc4ccccc4)C(=O)N23)cc1 (centres undefined) | nt | i | i | nt | nt | nt
N#C/C(=C\c1ccc(Br)s1)C(=O)N1CCN(c2ccccc2)CC1 | 0.0% | i | 18.4µM* | 8.1% | ? | 13.7%
Cc1ccc(NC(=O)CSc2nc(NS(=O)(=O)c3ccc(C)cc3)cc(=O)[nH]2)cc1 | 0.3% | i | 4.11µM* | -24.2% | ? | -19.6%
SMILES | SW480 rerep | KB-3-1 cytotox | KB-V1 cytotox | HT1080NT lethal | MCF10A rerep | HT1080 IDH1KD tx
CC(=O)N1Cc2cc(C(=O)NCC(F)(F)F)nc(-c3cccc(-c4cccnc4)c3)c2[C@H]1CCO | nt | i | i | -3.5% | nt | 15.9%
COc1cccc(/C=N/n2c(C)nc3ccccc32)c1OC | 2.2% | i | 11.6µM* | 1.1% | 11.2% | 0.7%
O=C(CSc1nc2ccccc2c(=O)[nH]1)Nc1ccc(C(=O)O)cc1 | -1.7% | i | i | 14.0% | 12.7% | 6.9%
COc1ccc(S(=O)(=O)Nc2cc3c(C(C)=O)c(C)oc3c3ccccc23)cc1 | 5.17µM* | 2.06µM* | 2.06µM* | 1.3µM* | ? | 0.517µM*
Cn1c(=O)n(C)c2cc(N3CCOCC3)c(NC(=O)c3ccc(C(C)(C)C)cc3)cc21 | nt | i | i | nt | nt | nt
CCOc1ccc2ccccc2c1CNCCCN1CCOCC1 | nt | i | i | -12.2% | nt | -11.1%
CCOc1ccc(S(=O)(=O)N2CCc3ccccc3C2)cc1 | -1.2%[9.22 µM] | i | i | -1.0% | 1.4% | -10.7%
Cc1nn2cc(-c3cccc(Cl)c3)cnc2c1Br | ? | i | ? | -20.2% | ? | ?
CCCOc1cc(C)c(S(=O)(=O)N2CCOCC2)cc1C | -1.3% | nt | nt | nt | 5.3% | nt
COc1ccc(S(=O)(=O)Nc2cc(Cl)ccc2OC)cc1 | 2.91µM* | 3.66µM* | 5.8µM* | 6.51µM* | 3.26µM* | ?
CN(C)c1nc(NCc2ccccc2)nc(N/N=C/c2ccc(Br)cc2)n1 | 0.7% | i | i | -5.4% | 3.6% | -8.5%
CCN1CCN(S(=O)(=O)c2ccc(S(=O)(=O)NC3CC3)cc2)CC1 | ? | i | i | 0.4% | 0.3% | 4.7%
O=C(COC(=O)c1ccccc1)Nc1ccccc1Br | 0.4% | i | i | 17.3% | -3.1% | 17.8%
Cc1ccc(NC(=O)c2ccc([N+](=O)[O-])o2)c(C)c1 | ? | ? | ? | -1.2% | ? | ?
O=C(NNc1ccc(O)cc1)c1ccc(Br)cc1 | -40.1% | i | i | ? | ? | 4.11µM*
